In the library only some 8% were active in any assay of this set; here they are far more common.
HT1080NT lethal = kills 2HG-producing HT-1080-NT fibrosarcoma cells | AID 686970 | 1.6% of 360,000 active | Potency, µM (top dose mostly 46.1 µM), without a hit: top-dose activity, negative = less viability, hits mostly cytotoxic | HT-1080-NT fibrosarcoma viability, CellTiter-Glo ATP luminescence, 48 h;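 further: NT is the 2HG producing partner of a matched IDH1 knockdown line; 0% = DMSO-treated cells and -100% = media-only wells without cells; nearly all actives have a fitted effect of over 55% in size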
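Fibrosarcoma NT cells, 750 per well in 5% FBS RPMI, were exposed to compound for 48 hours. Viability: CellTiter-Glo luminescence.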
MCF10A rereplic = DNA re-replication induction in MCF 10a cells; MCF 10A DNA re-replication, Hoechst nuclear intensity, 48 h; Potency, µM (titrated, usually from 46.1 µM), inactives show at the top dose activity, positive = re-replication, most hits filed as activators; 2.9% of 350,000 active; further: % of control where 0% means no effect; nearly all actives have a fitted effect of over 50% in size
KB-3-1 cytotox = kills parental KB-3-1 adenocarcinoma cells; KB-3-1 viability, CellTiter-Glo ATP luminescence, 72 h; Potency, µM (doses to about 46.1 µM), actives largely listed as cytotoxic; 1.4% of 400,000 active; further: on the % scale 0 is the no-effect control and ±100 the full control effect; nearly all actives have a fitted effect of over 60% in size
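Multi-concentration cytotoxicity screen in KB-3-1 cells grown in DMEM lacking phenol red with 10% FBS. After 72 h at 37 °C with compound, ATP-dependent luminescence was recorded.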
SW480 rereplic = DNA re-replication induction in SW480 cells | AID 624297 | 1.8% of 340,000 active | SW480 DNA re-replication, Hoechst DNA content imaging, 48 h | Potency, µM (doses to about 46.1 µM), for inactives: at the highest dose re-replication activation, most hits filed as activators; further: % of control where 0% means no effect; nearly all actives have a fitted effect of over 55% in size
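First, 250 cells per well were seeded. Next, compound or vehicle (23 nL) was pinned in, plates sat 48 hr at 37 C. Finally Hoechst was added for 40 min before fluorescence scanning.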
HT1080 IDH1KD tx = HT-1080 IDH1 knockdown cell toxicity (counter line). AID 686971. 2% of 360,000 active. Potency, µM (doses to about 46.1 µM), inactives show top-dose activity, negative = toxicity, most hits filed as cytotoxic. HT-1080 IDH1 knockdown viability, ATP luminescence, 48 h;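 further: 0% = DMSO wells and -100% = cell-free medium wells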
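Using the IDH1-knockdown HT-1080 line run in the same batch and compound series as the NT line, viability after 48 h at 37 °C was determined by CellTiter-Glo luminescence and expressed as % activity.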
KB-V1 cytotox = kills drug-selected multidrug resistant KB-V1 cells; KB-V1 MDR cells viability, CellTiter-Glo, 72 h; Potency, µM (top dose mostly 46.1 µM), usual class: cytotoxic; 3.4% of 400,000 active; further: on the % scale 0 is the no-effect control and ±100 the full control effect; nearly all actives have a fitted effect of over 60% in size
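Compound-treated KB-V1 multidrug-resistant cells, 72 h, 37 degrees C; viability by CellTiter-Glo. Fitted qHTS curves give the values.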
* hit, by the source's call; i = inactive; ? = inconclusive; . = no result given; ! = a repeat was not active. The call rests on the fitted dose curve; in most records, active means well fitted curve in the direction sought with a large enough effect; inconclusive means small, poorly fitted or top-dose-only effect, or another doubt; inactive means no such curve, though single readings can be large; an effect the other way counts as inactive or inconclusive. Potency means the concentration at half of the fitted maximal effect.

SMILES | HT1080NT lethal | MCF10A rereplic | KB-3-1 cytotox | SW480 rereplic | HT1080 IDH1KD tx | KB-V1 cytotox
CCOc1ccc(N=Cc2c(C)[nH]n(-c3nc4ccccc4[nH]3)c2=O)cc1 | 5.2µM* | -5% | ? | 1% | 3.7µM* | ?
COc1ccc(C(=O)Nc2cccc(NC(=O)c3cccs3)c2)cc1 | -3% | 2% | i | -6% | -15% | i
Cc1nnc(SCC(=O)N(CC(C)C)c2c(N)n(Cc3ccccc3)c(=O)[nH]c2=O)n1N | 3% | 2% | i | 1.3µM* | 4% | ?
CCCCC(=O)N(C)c1c(CC)nc2c(OCCC3CCCCC3)cccn12 | ? | . | i | . | ? | ?
COc1cccc(-n2c(=O)c3c(C)c(C)sc3n(CC(=O)NCCc3ccc(OC)c(OC)c3)c2=O)c1 | . | . | i | . | . | i
CCc1ccc2nc(Nc3nc(COC)cc(=O)[nH]3)nc(C)c2c1 | 4% | 13% | i | 0% | 17% | 21µM*
CC(=O)N1CCCc2cc(S(=O)(=O)N3CCC(C(=O)NCc4ccccc4Cl)CC3)ccc21 | . | . | i | . | . | ?
NC(=O)c1oc2ccccc2c1NC(=O)c1ccc([N+](=O)[O-])o1 | 1.5µM* | ? | 3.7µM* | ? | 2.1µM* | 7.3µM*
O=C(COC(=O)/C=C/c1cccs1)Nc1nc(-c2ccccc2)cs1 | -21% | 12% | i | ? | -13% | i
Cc1ccc(-c2[nH]ncc2/C=N/n2c(C)nc3ccccc3c2=O)cc1 | -11% | ? | i | -7% | -1% | i
O=C(COc1ccccc1C(=O)Nc1ccccc1)Nc1ccccc1F | . | . | i | . | . | i
CCOc1ccc(N(CC)S(=O)(=O)N2CCCC(C(=O)NCc3ccccc3Cl)C2)cc1 (stereo not given) | . | . | i | . | . | i
COc1ccc(-c2nnc(SCC(=O)N3CCC(Cc4ccccc4)CC3)o2)cc1OC | 5% | 2% | i | 0% | 13% | 5.2µM*
Cc1cc(C)c2c(C)c(C(=O)Nc3c(C)n(C)n(-c4ccccc4)c3=O)oc2c1 | -1% | -64% | i | -702% | -15% | 8.2µM*
COc1ccc(OC)c(NC(=O)C2CCN(c3cc(-c4ccccc4)nc4ncnn34)CC2)c1 | 0% | 22% | i | 0% | -7% | 15µM*
CC1=C(C(=O)OCc2ccccc2)C(/C=C/c2ccccc2)NC(=S)N1 (stereo not given) | -24% | 23µM* | i | 10% | ? | ?
COc1ccccc1CCNS(=O)(=O)c1cc2c3c(c1)CCN3C(=O)CC2 | -1% | -2% | i | 1.5µM* | 11% | i
COc1cc(C(=O)OCC(=O)Nc2sccc2C(N)=O)cc(OC)c1OC | ? | ? | 16µM* | 14% | 7.3µM* | ?
Cc1noc(C)c1CSCC(=O)Nc1cc(C(F)(F)F)ccc1N1CCOCC1 | -3% | -3% | i | 0% | -1% | 3.7µM*
N=c1sccn1CC(=O)Nc1cc(Cl)ccc1Oc1ccccc1 | 16µM* | ? | i | 15% | ? | ?
CCc1ccccc1NC(=O)N1CCN(c2cc(-c3noc(C)n3)ccc2C)CC1 | . | . | i | . | . | i
CC(C)(C)c1ccc(Cn2c(=O)cnc3ccccc32)cc1 | 9.2µM* | 15µM* | ? | ? | 7.3µM* | ?
Cc1ccccc1CNC(=O)c1ccc(Cn2c(SCc3ccccc3)nc3cccnc32)cc1 | . | . | i | . | . | i
O=C(NCCN1CCC(n2c(=O)[nH]c3ccccc32)CC1)c1ccc(Cl)c(Cl)c1 | 21µM* | . | ? | . | ? | 21µM*

From PubChem BioAssay
